In PubChem BioAssay:

Experiment: JC-1 mitochondrial signal, unstimulated HepG2 cells – cell-based, JC-1 fluorescence, 24 h, 100 nL compound, profiling panel (AID 1167); note: test concentration not given here
Settings: HepG2 mitochondrial potential, higher = more signal

| Structure (SMILES) | z-score |
| --- | --- |
| COC(=O)[C@@]1(Cc2ccc(OC)cc2)[C@H]2c3cc(C(=O)N4CCCC4)n(CCc4ccccn4)c3C[C@H]2CN1C(=O)c1ccccc1 | 1.1 |
| CC(=O)N1Cc2ccccc2C[C@@]2(N=C(c3ccc(OCCCO)cc3)O[C@H]2c2ccccc2)C1=O | 1.8 |
| CC(C)NC(=O)[C@@]1(c2ccc([N+](=O)[O-])cc2)CC(=O)N(C(C)C)[C@@H]1c1ccc(CO)cc1 | 0.763 |
| CC(C)C(O)C1C=CC2C(=O)N(C)C(=O)C2N1N1CCCCC1 (configuration not stated) | -0.778 |
| CCCC[C@@H]1C[C@H]1[C@@H](NC(=O)c1ccccc1)c1ccccc1 | -2.36 |
| CCN(CC)c1ccc(N2CC=CC34O[C@@H]5/C=C\CCCOC(=O)C5[C@H]3C(=O)N(CCCO)[C@@H]4C2=O)cc1 (some centres not stated) | 0.472 |
| COc1ccc(C(O)C2C=CC3C(=O)N(c4ccccc4)C(=O)C3N2Nc2ccccc2)c2ccccc12 (configuration not stated) | -1.37 |
| O=[N+]([O-])c1ccc(C[n+]2ccc(CCCO)cc2)o1 | -1.07 |
| C[N+](C)(C)CCCCNC(=O)[C@H]1C[C@H]2C(=O)N3CCC[C@H]3C(=O)N2[C@H]1c1ccc(O)cc1 | -1.1 |
| COCCOC(=O)N1C(=O)[C@@]2(c3ccccc31)[C@H](C(=O)N1CCCCCCC1)[C@H]1C(=O)O[C@H](c3ccccc3)[C@H](c3ccccc3)N1[C@@H]2c1ccccc1OCCO | -0.114 |
| C=CCC(OC(C)=O)[C@@H]1[C@@H](N(Cc2ccc(-c3ccccc3)cc2)C(=O)c2ccc(C)cc2)c2cc(OCCCO)ccc2N1C(=O)Cc1ccc(OC)cc1 (some centres not stated) | 4.08 |
| COC(=O)[C@@]1(Cc2ccc(OC)cc2)[C@H]2c3cc(C(=O)N4CCCC4)n(C[C@H](O)CO)c3C[C@H]2CN1C(=O)c1ccccc1 | 1.76 |
